Only some compounds are listed: those with a hit (about 6.8% of all), similar ones and a draw of the others.
PMK inhibit = blocks S. pneumoniae phosphomevalonate kinase. purified PMK, PK/LDH-coupled NADH absorbance 340 nm. inhibition, % at 10 µM. actives 0.49% (n = 65,000);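 active = top-ranked compounds by inhibition in the single 10 µM screen, taking a fixed number of the strongest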;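 also: 0% = full reaction with DMSO carrier and 100% = background rate without enzyme reaction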
Autofluor 339 = intrinsic fluorescence of library compounds, ex339/em460 – biochemical, MLSMR library, data from DPM-DC assay, artefact control, profiling panel; compound autofluorescence, ex339/em460 nm, NADH buffer; hits give high values; 1 = no-compound wells, NADH background; fluorescence fold increase at 10 µM; actives 5.5% (n = 65,000); AID 709;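 active = at 10 µM, mean starting fluorescence two-fold or more over control wells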;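 also: signal is the first read of a kinetic run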
DPM-DC inhibit = blocks S. pneumoniae diphosphomevalonate decarboxylase. AID 556. purified DPM-DC, PK/LDH coupled NADH fluorescence. calls only at 10 µM. actives 0.49% (n = 65,000);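 active = the 320 compounds with the highest percent inhibition in the single-dose primary screen, excluding strongly autofluorescent ones, cut at about 32% in these data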;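 also: kinetic rate of NADH fluorescence loss reporting ADP formed by the decarboxylase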
NADH enzymes = inhibitors of enzymes used to reach an NAD/NADH endpoint | coupled PK/LDH NADH assays, four targets | IC50, µM (top dose mostly 10 µM), for the others: top-dose inhibition | actives 0.02% (n = 65,000);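 active = single-dose screening hits from any of four coupled enzyme assays that gave an IC50 when retested across doses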;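 also: the DPM-DC format reads NADH fluorescence rather than 340 nm absorbance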
Spn MK inh = S. pneumoniae mevalonate kinase inhibition. purified MK, PK/LDH-coupled NADH absorbance 340 nm. inhibition, % at 10 µM. actives 0.48% (n = 65,000). AID 555;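 active = ranked among the strongest by inhibition in the single 10 µM screen, a fixed top-ranked set picked for dose follow-up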
A340 absorber = absorbance at 340 nm. compound absorbance at 340 nm, fold over control. fold change at 10 µM. 65,000 tested, under 10 active. AID 708;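 active = at 10 µM dose, initial 340 nm absorbance at least 2 fold that of control wells; inactive = change under 2 fold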;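 also: initial absorbance extrapolated from kinetic A340 decline of NADH oxidation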
An asterisk follows results filed as active; i = inactive; nt = no result shown; + = active, no number.

SMILES | PMK inhibit | Autofluor 339 | DPM-DC inhibit | NADH enzymes | Spn MK inh | A340 absorber
CC1(C)Cc2c(c(N3CCOCC3)nc3sc(C(=O)N4CCCCC4)c(N)c23)CO1 | 3 | 2.1* | nt | 4% | 4 | 1.1
CCOc1ccc(-c2nc(-c3ccccc3C)no2)cc1 | 0 | 1.1 | i | 0% | 0 | 1.1
CCOC(=O)C1CCN(C(=O)Nc2ccc3nc(C)c(C)nc3c2)CC1 | 12 | 2.9* | nt | 3% | 5 | 1
COC(=O)C1=C(N)Oc2cc(C)n(CC3CCCO3)c(=O)c2C1c1ccc(Cl)cc1 (configuration not stated) | 18 | 1.1 | i | 7% | 4 | 1
CCOc1ccc2nc(C)cc(C(=O)O)c2c1 | 5 | 3.8* | nt | 7% | 8 | 0.99
Cc1cc(C(=O)COc2ccc(-c3nnco3)cc2)c(C)n1Cc1ccccc1 | 13 | 1.1 | i | 4% | 0 | 1
CCOC(=O)c1c(NC(=O)c2cccs2)sc2c1CCC2 | 0 | 2.3* | nt | 1% | 2 | 1.1
CCCCn1c(NC(=O)CC)c(C#N)c2nc3ccccc3nc21 | 19 | 3* | nt | 7% | 9 | 1
CCc1nc(SCC(=O)Nc2cccc(C(F)(F)F)c2)c2c(=O)n(C)c(=O)n(C)c2n1 | 0 | 1.2 | i | 2% | 7 | 1.1
COC(=O)c1ccc(CSc2ccc3nnc(-c4ccc(OC)c(OC)c4)n3n2)o1 | 14 | 1.1 | i | 8% | 9 | 0.99
N#Cc1nc(COc2ccc(-c3ccccc3)cc2)oc1NCCCN1CCOCC1 | 0 | 1.1 | i | 2% | 7 | 1
O=C(c1cc2nc(-c3ccccc3)cc(C(F)(F)F)n2n1)N1CCCC1 | 0 | 1.2 | i | 2% | 6 | 1.1
Cc1nn(Cc2ccc(Cl)cc2Cl)c(C)c1NC(=O)c1nc2n(n1)C(C(F)F)CC(C)N2 (configuration not stated) | 9 | 1.2 | i | 4% | 4 | 0.99
O=C(Cc1cc(=O)[nH]c(=O)[nH]1)NCCN1CCOCC1 | 5 | 1.1 | i | 4% | 8 | 1.1
COC(=O)c1cc(NCc2cccs2)ccc1N1CCOCC1 | 12 | 1.4 | i | 10% | 14 | 1
CCc1c(C)c2cc(Cl)c(O)c(CN(CC)CC)c2oc1=O | 6 | 3.7* | nt | 6% | 6 | 1.1
COc1ccc(S(=O)(=O)NCCSCc2ccco2)cc1Cl | 0 | 1.1 | i | 1% | 5 | 1
C#CCOc1nc(OCC#C)nc(OCC#C)n1 | 3 | 1.1 | i | 4% | 10 | 1
COc1ccc(-c2cc(=O)oc3cc(OCc4nn[nH]n4)ccc23)cc1 | 0 | 1.9 | i | 1% | 1 | 1.2
CC(C)(CO)NC(=O)C(c1ccccc1)c1ccccc1 | 0 | 1.1 | + | 36% | 11 | 1
Cc1ccccc1OCCCN1CCCC1 | 0 | 1.1 | i | 14% | 43* | 1.1
CC(C)(C)NCc1cccn1-c1sc2c(c1C#N)CCCC2 | 0 | 1.1 | i | 16% | 49* | 1.1
COCCOC(=O)c1cc(C(=O)c2cc(F)ccc2O)coc1=N | 16 | 2.4* | i | 8% | 10 | 1
O=C(Nc1nc2c(ccc3ccccc32)s1)c1ccco1 | 3 | 2.8* | i | 3% | 0 | 1.1
COc1cccc(CN2CCN(c3cccc(C(F)(F)F)c3)CC2)c1OC | 0 | 1.1 | i | 1% | 4 | 1
SMILES | PMK inhibit | Autofluor 339 | DPM-DC inhibit | NADH enzymes | Spn MK inh | A340 absorber
CCCCOCP(=O)(CCCC)COCCCC | 1 | 0.99 | i | 2% | 11 | 1
O=C(CN(Cc1cccs1)C(=O)CNC(=O)c1ccco1)NC1CCCCC1 | 14 | 1.1 | i | 7% | 6 | 0.96
CS(=O)(=O)N1CCN(C(=O)CCC2CCCC2)CC1 | 33* | 1.1 | i | 14% | 10 | 1
CC1=CC(C)(C)Nc2ccc(C)cc21 | 6 | 2.6* | i | 7% | 5 | 1
Cc1nn2c3c(cnc2c1-c1ccccc1)C(=O)CCC3 | 3 | 1.1 | i | 3% | 7 | 1.1
CCOC(=O)C(C(=O)Nc1nccs1)C1CCCCC1 (configuration not stated) | 0 | 1.1 | i | 0% | 1 | 1
COc1ccc(N2CCCn3c2nc2c3c(=O)n(CCc3ccccc3)c(=O)n2C)cc1 | 10 | 1.1 | i | 5% | 6 | 1
CCOc1ccc(-c2nc(C#N)c(NC3CC3)o2)cc1 | 17 | 3.8* | nt | 15% | 13 | 1
CCOC(=O)c1cnc(-n2nc(C)cc2C)nc1NC | 11 | 1.9 | i | 10% | 4 | 1
CCn1c2ccccc2c2cc(/C=N/n3cnnc3)ccc21 | 6 | 5* | nt | 8% | 10 | 1.1
COc1cc2nc3c4ccccc4n(CC#N)c3nc2cc1OC | 7 | 3.8* | nt | 8% | 8 | 1.1
CCOC(=O)N1CCN(c2nc(-c3cccc(OC)c3)cc(C(F)(F)F)n2)CC1 | 1 | 1.3 | i | 4% | 11 | 0.99
O=[n+]1cc(-c2ccc(F)cc2)n([O-])c2c1CCC2 | 18 | 1 | i | 4% | 0 | 1
CC(CN1CCN(C)CC1)OC(=O)c1ccc(Cl)cc1 (configuration not stated) | 28* | 0.97 | i | 10% | 2 | 1
CC1(C)CC(=O)C2=C(C1)N(CCN1CCOCC1)C1=C(C(=O)CC(C)(C)C1)C2c1ccc(Cl)cc1 | 2 | 5* | nt | 2% | 2 | 0.99
CCOC(=O)C1=C(C)NC(C)=C(C(=O)OCC)C1C(=O)OCC(=O)N1CCc2ccccc2C1 | 14 | 1.6 | i | 12% | 12 | 1.1
CCC(=O)N(Cc1ccco1)c1nc(-c2cc(OC)ccc2OC)cs1 | 5 | 1 | i | 4% | 5 | 1
O=C(c1cc(-c2ccccc2)nc2ccccc12)N1CCOCC1 | 6 | 1.1 | i | 3% | 2 | 1
OCCNc1nc(-c2ccccc2)c2ccccc2n1 | 12 | 2.4* | nt | 8% | 3 | 1
COC(=O)c1c(C(=O)OC)n(CCCN)c2ccc(C)cc12 | 0 | 2.4* | nt | 4% | 5 | 0.99
Cc1c(C(C)O)nnn1-c1nonc1N (configuration not stated) | 13 | 1 | i | 9% | 9 | 0.97
COc1cc(OC)cc(-c2cc3nc4c(c(N5CCN(c6cnccn6)CC5)n3n2)CCCC4)c1 | 0 | 2.8* | i | 1% | 0 | 1
Cc1ccc(-c2cc(-c3ccccc3)c(C#N)c(N)n2)o1 | 17 | 5.1* | nt | 18% | 18 | 0.99
